# Laboratory results published in ChEMBL document CHEMBL4513216, “Probing the Open Global Health Chemical Diversity Library for Multistage-Active Starting Points for Next-Generation Antimalarials” (ACS Infect Dis, 2020).
# Among all 69,000 compounds or so, about 8,600 (12%) showed an effect of 50% or more. The entries come from a sample that favours strong results as a whole.
# System: Plasmodium berghei
# Experiment: Screen against P. berghei liver stage (PbLuc), transformed with Luciferase, at 10uM
# Type: functional, HepG2
# Conditions: tested at 10 uM
row,SMILES,INHIBITION [%]
1,Cc1cc(Cc2ccc(S(=O)(=O)N3CCOCC3)cc2)c(=O)[nH]n1,19.8
2,COc1cccc2c1N(CC(=O)Nc1ccc(Br)cn1)CCC2,66.7
3,COCCOCC(=O)N(Cc1cccc(C)c1)C(C)C,5.94
4,Cc1ccc(CN2C[C@H]3C[C@H](C(=O)NCC4CC4)N(C)[C@H]3C2)o1,18.6
5,Cn1ccc(C(=O)N2CCC3(CCN3c3ncccn3)C2)n1 (stereo not drawn),22.6
6,Cc1oc2c(c1C(=O)N1CC[C@H](O)[C@]3(CCCO3)C1)CCCC2,3.75
7,O=C(Nc1cccnc1-n1cc(Cl)cn1)C1CCCC1,48
8,CC(=O)N1CCc2nc(N3CCCC3)nc(C)c2C1,34.6
9,O=C(c1cccnc1)N1CCOC2(COCCN(c3cncnc3)C2)C1 (stereo not drawn),-2.41
10,Cn1cc(Cl)cc1C(=O)N1CCN(Cc2cccs2)CC1,-13.575
11,Cc1ncc(CN2CCCC(c3nc4ccccc4n3C(C)C)C2)s1 (stereo not drawn),-21.4
12,CCCn1nnnc1COC(=O)C1Cc2cc(Cl)ccc2O1 (stereo not drawn),43.5
13,CO[C@@H]1CN(c2ccccc2)S(=O)(=O)[C@@]12CCN(CC1CC1)C2,22.2
14,N#Cc1ccc(OC[C@]23COC[C@H]2CN(c2ncccn2)C3)nc1,-7.29
15,CCCS(=O)(=O)N1CCC(NC(=O)c2cc3ccccc3s2)CC1,67.1
16,Cc1nn(C)c(Cl)c1CNCc1cccnc1N1CCCCC1,-13
17,CCC1=NN2C(=N)C(=Cc3cccn3-c3ccc(Cl)cc3)C(=O)N=C2S1,76.7
18,CC1CCC(NCCNC(=O)c2cccs2)CC1 (stereo not drawn),5.11
19,Cc1cc(C2CCC2)nc(NCC(C)(C)N2CCOCC2)n1,9.52
20,Cn1ncnc1CNc1ccc2c(c1)N(C(=O)OC(C)(C)C)CCC2,52.4
21,c1cnc(N2CCOCC3(CCCN(CC4CCOCC4)C3)C2)nc1 (stereo not drawn),-4.88
22,c1ccc2oc(N3CCn4c(nnc4C4CC4)C3)nc2c1,68.4
23,O=C(c1cnccn1)N1CCCC2(CCN(Cc3ccsc3)CC2)C1,-67.6

row,SMILES,INHIBITION [%]
1,Cc1ccc(CNCc2ccc(N3CCC(CO)CC3)nc2)c(C)c1,58.7
2,COCCCN(Cc1ccccn1)S(=O)(=O)Cc1ccccc1,46.1
3,O=C(NCC1(CO)CC1)NC(c1nccs1)C1CC1 (stereo not drawn),-10.8
4,COc1c(CNCC(O)c2cccc(F)c2)c(C)nn1C (stereo not drawn),-47.6
5,COc1c(C2CCCN2C(=O)c2cccc(C)n2)c(C)nn1C (stereo not drawn),1.78
6,Cc1cc(C)c2cc(C(=O)N3CCN(Cc4ccco4)CC3)[nH]c2c1,9.04
7,Cc1cc(C)nc(Nc2cccc(C3CCCN(S(C)(=O)=O)C3)n2)n1 (stereo not drawn),44.8
8,Cc1ccc(C)c(S(=O)(=O)CCN2CCCC2Cn2cccn2)c1 (stereo not drawn),4.93
9,Cc1cccc2[nH]c(C3CCCN(Cc4ccccc4C(=O)O)C3)nc12 (stereo not drawn),37.6
10,CCC(C(=O)NC1CCCC1)n1ccc2ncccc2c1=O (stereo not drawn),-13.2
11,CCc1ccc(CCC(=O)N2CCOCC2c2ncon2)cc1 (stereo not drawn),27.9
12,CCc1ccc(C(C)NC(=O)CCc2nc(-c3nnc[nH]3)no2)cc1 (stereo not drawn),38.8
13,CCN1CCOC(CNCc2cccc(OCc3ccccn3)c2)C1 (stereo not drawn),-62.8
14,O=C(NCCNc1ccc(C(F)(F)F)cn1)c1ccc(Br)cc1,-18
15,CC(OCCCNC(=O)c1cccnc1O)c1ccccc1 (stereo not drawn),-21.2
16,Cc1ccc([C@]2(O)CC[C@H]3CN(Cc4cccc(Cl)c4Cl)C[C@H]32)nc1,62
17,O=C(O)c1ccc2c(CN3CCCC3)c[nH]c2c1,42.3
18,COCCOc1ncccc1CNC(=O)N1CCOCC1,44.3
19,Cc1ccc2c(c1)[C@@H](CC(=O)N1CCOCC1)CCO2,14.5
20,CC1=CC[C@@H]2CN(C(=O)c3ccc(-c4nc[nH]n4)cc3)C[C@@H]2C1,40.7
21,Cc1nccc(NCc2cncc3c2CCN(S(C)(=O)=O)C3)n1,59.3
22,COc1ccc(OC2CCN(C(=O)CCc3nc(Cl)n[nH]3)CC2)cc1,28.4
23,O=C(NCc1ccc2c(c1)CCCO2)c1ccc(C2CCNC2)cc1 (stereo not drawn),50.4

row,SMILES,INHIBITION [%]
1,Cc1ncoc1C(=O)N1CCn2c(COc3cccnc3)cnc2C1C (stereo not drawn),5.67
2,COc1ccc2nc(C3CC3)cc(C(=O)NCc3noc(C)n3)c2c1,57.2
3,CC(C)n1cnnc1C1CCCN(S(=O)(=O)CCCC#N)C1 (stereo not drawn),48.3
4,CNS(=O)(=O)CC(=O)NC(c1cc(C)sc1C)C(C)C (stereo not drawn),16.6
5,COc1ccc(OC)c(-n2cnnc2CN)c1,45.7
6,CN1C(=O)C[C@H]2[C@H]1CCN2Cc1cccc(C#N)c1,7.77
7,OC1(CNCc2noc(Cc3ccccc3)n2)CCCNC1 (stereo not drawn),26
8,CN1CCCC(C(=O)N2CCC(Oc3ncccn3)CC2)C1 (stereo not drawn),30.5
9,Cc1ccc(CN2CC[C@H]3C[C@H](c4nc(C5CC5)cs4)O[C@@H]3C2)o1,21.3
10,c1cnnc(N2CCCC2CNCc2csc(-c3ccco3)n2)c1 (stereo not drawn),31.95
11,CCn1c(SCC(N)=O)nnc1-c1csc2c1CCCC2,25.8
12,O=C(NCc1nccs1)N1CCOC(c2ccccc2Cl)C1 (stereo not drawn),19.9
13,CCOc1cc(C)nc(N2CCN(C(=O)C(C)NC(C)=O)CC2)n1 (stereo not drawn),60.5
14,Cc1nc(CN2CCCC(N(C)CCOCC(F)(F)F)C2)no1 (stereo not drawn),-13.5
15,CC(C)c1nccn1C1CCCN(C(=O)CCc2cnn(C)c2)C1 (stereo not drawn),33.3
16,Cc1ccc(CN2CCC3(CC(=O)N(c4ccc5c(c4)OCO5)C3)C2)o1 (stereo not drawn),69.5
17,COCCCC1CCCCN1S(=O)(=O)c1cccc(C#N)c1 (stereo not drawn),-41.8
18,CN1CCCC1CNC(=O)CCOc1ccc(Br)cc1 (stereo not drawn),22.983
19,O=S(=O)(N1CCCCCC1)N1CCCN(CC2CCCO2)CC1 (stereo not drawn),9.57
20,CCOC(=O)C1(CCOC)CCCN(Cc2nccn2CC)C1 (stereo not drawn),62.2
21,Cc1cc(C)nc(Nc2ccc(C3CCCCN3)cn2)n1 (stereo not drawn),-0.232
22,CCCS(=O)(=O)N1CCC(c2ccc(OC)cc2)CC1,67.8
